Compound activity: PubChem, The Scripps Research Institute Molecular Screening Center
Sampled rows, rich in hits. Any-hit rate of the full collection: about 1.8%.
GSTO1 counter: GSTO1 inhibition, counter-screen for RBBP9 inhibitors | actives 1.1% (n = 300,000) | P78417 | inhibition, % at 5.96 µM | recombinant GSTO1, activity-based probe fluorescence polarization;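 active = inhibition above the campaign mean inhibition plus 3 SD, cut at about 35% in these data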;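 also: 0% = GSTO1-1 with DMSO and 100% = wells lacking GSTO1-1 enzyme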
LYPLA2 inh: LYPLA2 (human) inhibition in PME1 counter-screen; O95372; recombinant LYPLA2, FP-Rh probe fluorescence polarization; actives 0.38% (n = 320,000); inhibition, % at 5.9 µM; AID 2177;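 active = inhibition above the screen-wide mean plus 3 SD, limit set per campaign, cut at about 26% in these data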;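 also: 0% = LYPLA2 with DMSO and 100% = wells lacking LYPLA2 enzyme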
Target sequence (O95372 whole entry, looked up): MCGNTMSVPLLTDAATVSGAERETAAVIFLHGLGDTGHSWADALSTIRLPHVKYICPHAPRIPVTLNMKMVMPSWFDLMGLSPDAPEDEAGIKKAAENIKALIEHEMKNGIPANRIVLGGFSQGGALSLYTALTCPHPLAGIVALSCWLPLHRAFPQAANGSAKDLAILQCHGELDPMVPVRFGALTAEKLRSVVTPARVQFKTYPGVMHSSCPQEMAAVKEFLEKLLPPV
PAD4 FP inh: inhibitors of human PAD4 | Q9UM07 | recombinant PAD4, RCA probe fluorescence polarization | inhibition, % at 6.36 µM | actives 0.41% (n = 330,000) | AID 485272;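 active = percent inhibition above a cutoff equal to the mean of all tested compounds plus 3 SD, cut at about 15% in these data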;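 also: 0% = PAD4 with RCA probe and DMSO and 100% = probe without PAD4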
PME-1 primary: blocks human protein phosphatase methylesterase 1; AID 2130; actives 0.53% (n = 320,000); Q9Y570; inhibition, % at 5.9 µM; recombinant PME-1, FP-Rh probe fluorescence polarization;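 active = inhibition above the campaign mean of all compounds plus 3 SD, cut at about 26% in these data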;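 also: competitive labeling of PME-1 active site by serine hydrolase directed probe; 0% = PME-1 with DMSO and 100% = wells lacking PME-1 enzyme; inhibitors block probe labeling so polarization falls and inhibition rises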
Target sequence (Q9Y570 whole entry, looked up): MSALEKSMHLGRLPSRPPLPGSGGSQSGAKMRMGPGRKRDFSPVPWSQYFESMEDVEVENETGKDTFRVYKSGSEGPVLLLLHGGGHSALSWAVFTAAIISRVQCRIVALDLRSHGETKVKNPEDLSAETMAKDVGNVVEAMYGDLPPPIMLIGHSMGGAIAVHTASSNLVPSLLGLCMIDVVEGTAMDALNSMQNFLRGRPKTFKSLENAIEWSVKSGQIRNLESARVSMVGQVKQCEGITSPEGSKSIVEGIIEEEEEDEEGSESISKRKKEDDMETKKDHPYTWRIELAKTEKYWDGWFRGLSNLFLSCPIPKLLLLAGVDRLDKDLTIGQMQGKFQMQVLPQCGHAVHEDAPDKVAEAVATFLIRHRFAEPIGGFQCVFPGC
Fam108B counter: counter-screen for RBBP9 inhibitors: inhibitors of mouse Fam108B | recombinant Fam108B, FP-Rh probe fluorescence polarization | inhibition, % at 9.51 µM | actives 0.33% (n = 300,000) | AID 1947;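 active = inhibition above the screen mean inhibition plus 3 SD, computed separately per campaign, cut at about 18% in these data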;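 also: inhibitors lower polarization as less probe binds the enzyme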
LYPLA1 inh: counter-screen for PME1 inhibitors: inhibitors of human LYPLA1; O75608; recombinant LYPLA1, FP-Rh probe fluorescence polarization; inhibition, % at 5.9 µM; actives 0.16% (n = 320,000);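 active = inhibition above the mean of all tested compounds plus 3 SD, set per campaign, cut at about 14% in these data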;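 also: inhibitors block serine hydrolase probe labeling of LYPLA1 so polarization falls; 0% = enzyme with DMSO and 100% = wells lacking LYPLA1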
GSTO1 confirm: confirmation of human GSTO1 inhibitors; shares compounds with GSTO1 counter; recombinant GSTO1, probe fluorescence polarization; inhibition, % at 5.96 µM; actives 54% (n = 2,400);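 active = inhibition above the primary screen's cutoff, its mean inhibition plus 3 SD, cut at about 35% in these data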;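 also: loss of polarization as inhibitors block binding of rhodamine sulfonate ester activity probe; 0% = GSTO1 with DMSO and 100% = wells lacking GSTO1 enzyme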
GSTO1 ABPP inh: GSTO1 (human) inhibition by gel ABPP; shares compounds with GSTO1 counter; recombinant GSTO1, gel ABPP SE-Rh probe fluorescence; inhibition, % at 1 µM; actives 30% (n = 130);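 active = inhibition of the enzyme GSTO1 above about 75%, limit read from the data; inactive = inhibition below that limit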
An asterisk follows results filed as active.

Results for Cc1cccc(C)c1NC(=O)c1cccc2c1-c1ccccc1C2=O ?
GSTO1 counter: -1; LYPLA2 inh: 8; PAD4 FP inh: -2; PME-1 primary: -1; Fam108B counter: 0; LYPLA1 inh: 1

Results for Clc1cccc(C2Nc3cccc4cccc(c34)N2)c1 ?
GSTO1 counter: 32; LYPLA2 inh: -7; PAD4 FP inh: 1; PME-1 primary: 1; Fam108B counter: 18; LYPLA1 inh: -11

What do the screens show for `CCN(CC)C(=O)CSc1nc2c(sc(=S)n2CC)c(=O)n1-c1ccccc1`?
GSTO1 counter: -6; LYPLA2 inh: -3; PAD4 FP inh: 3; PME-1 primary: 9; Fam108B counter: 0; LYPLA1 inh: 2

Results for COc1cc(CN2CCCC(N3CCN(c4ccc(F)cc4)CC3)C2)ccc1F (stereo unspecified) ?
GSTO1 counter: 4; LYPLA2 inh: 0; PAD4 FP inh: -4; PME-1 primary: 3; Fam108B counter: -1; LYPLA1 inh: 2

Results for O=S(=O)(Nc1cc(S(=O)(=O)N2CCOCC2)ccc1Cl)c1ccccc1 ?
PAD4 FP inh: 3

How did Cc1ccc(C)c(Sc2ccc(NC(=O)CCl)cc2)c1 do in these assays?
GSTO1 counter: 75*; LYPLA2 inh: -1; PAD4 FP inh: -5; PME-1 primary: 25; Fam108B counter: -6; LYPLA1 inh: -5; GSTO1 confirm: 82*

Results for C[C@@]12CCC[C@@](C)(C(=O)O)C1CC[C@@]13C[C@@H](NCc4ccccc4)[C@@](C)(CCC12)C3 (stereo partly specified) ?
LYPLA2 inh: -3; PAD4 FP inh: 1; PME-1 primary: -4; LYPLA1 inh: 0

Results for O=C(NNC(=O)C(Cl)Cl)c1cnn(-c2ccccc2)c1C(F)(F)F ?
GSTO1 counter: 49*; LYPLA2 inh: 4; PAD4 FP inh: 1; PME-1 primary: 4; Fam108B counter: 1; LYPLA1 inh: 1; GSTO1 confirm: 29

What do the screens show for `CCCCC[n+]1ccn(C2=C([O-])c3ccccc3C(=O)/C2=N\S(=O)(=O)c2ccc(Cl)cc2)c1`?
GSTO1 counter: 66*; LYPLA2 inh: 1; PAD4 FP inh: -4; PME-1 primary: -2; Fam108B counter: 0; LYPLA1 inh: -1; GSTO1 confirm: 28

Results for O=c1cc(-c2ccccc2)[nH]n1-c1nc2ccccc2[nH]1 ?
GSTO1 counter: -9; LYPLA2 inh: -6; PAD4 FP inh: -2; PME-1 primary: 6; Fam108B counter: 9; LYPLA1 inh: -6

What do the screens show for `Cc1ccc(NC(=O)CC(N)=S)cc1`?
GSTO1 counter: 56*; LYPLA2 inh: -2; PAD4 FP inh: 5; PME-1 primary: -8; Fam108B counter: -3; LYPLA1 inh: -2; GSTO1 confirm: 27

Results for CC1O[C@@H](OC2C(O)C(O)C(CO)O[C@H]2OC2C[C@]3(C)C(CC(O)C4[C@@H]([C@]5(C)CC[C@@H](C(C)(C)O)O5)CC[C@]43C)[C@@]3(C)CCC(O)C(C)(C)C23)C(O)C(O)C1O (stereo partly specified) ?
PAD4 FP inh: 2

How did COc1cccc(Nc2nc3ccccc3nc2NS(=O)(=O)c2cccs2)c1 do in these assays?
GSTO1 counter: 29; LYPLA2 inh: -1; PAD4 FP inh: -2; PME-1 primary: 20; Fam108B counter: 6; LYPLA1 inh: 2

What do the screens show for `Cc1ccc(NC2=C(Cl)C(=O)c3ccccc3C2=O)cc1`?
GSTO1 counter: 85*; LYPLA2 inh: 10; PAD4 FP inh: 2; PME-1 primary: 21; Fam108B counter: 10; LYPLA1 inh: -1; GSTO1 confirm: 85*

Results for CCCSc1nc(N)c(C#N)c(-c2ccc(C)cc2)c1C#N ?
GSTO1 counter: 0; LYPLA2 inh: 2; PAD4 FP inh: 0; PME-1 primary: 2; Fam108B counter: -3; LYPLA1 inh: 1

Results for O=C(O)C1C2CCC(O2)C1C(=O)Nc1ccc(Br)cc1F (stereo unspecified) ?
GSTO1 counter: 5; LYPLA2 inh: 6; PAD4 FP inh: -3; PME-1 primary: -5; Fam108B counter: -3; LYPLA1 inh: -1

Results for CC1=Nc2ccccc2/C1=C/c1sc(=O)n(CC(=O)N2CCCC2)c1O ?
GSTO1 counter: -4; LYPLA2 inh: -4; PAD4 FP inh: -8; PME-1 primary: 5; Fam108B counter: 4; LYPLA1 inh: -1

What do the screens show for `COc1ccc(C(CC(=O)Nc2cc(C)ccn2)N2Cc3ccccc3C2=O)cc1` (stereo unspecified)?
GSTO1 counter: -1; LYPLA2 inh: 6; PAD4 FP inh: 1; PME-1 primary: 0; Fam108B counter: -4; LYPLA1 inh: 2

Results for C=C[C@](C)(CC[C@@]1(C)C(C)CC(OC2OC(C)C(OC3OC(COC(C)=O)C(O)C(O)C3O)C(O)C2O)[C@@]2(C)C(C)=CCCC12)OC1OC(C)C(O[C@@H]2O[C@@H](C)C(O)C(O)[C@H]2O)C(O)C1O (stereo partly specified) ?
PAD4 FP inh: -1

Results for O=C(CN1CCOCC1)N/N=C/c1c(O)ccc2ccccc12 ?
GSTO1 counter: 38*; LYPLA2 inh: -1; PAD4 FP inh: -1; PME-1 primary: -1; Fam108B counter: -2; LYPLA1 inh: -2; GSTO1 confirm: 4

Results for O=C(O)c1cc(N/N=C/c2ccc(N3CCOCC3)s2)ccc1Cl ?
GSTO1 counter: 39*; LYPLA2 inh: 5; PAD4 FP inh: -3; PME-1 primary: -3; Fam108B counter: 16; LYPLA1 inh: 3; GSTO1 confirm: 18

What do the screens show for `COC1=C(c2ccccc2)C(=O)c2ccccc2C1=O`?
GSTO1 counter: 44*; LYPLA2 inh: 0; PAD4 FP inh: -13; PME-1 primary: 9; Fam108B counter: 3; LYPLA1 inh: -1; GSTO1 confirm: 35*

Results for O=C(NN1C(=O)c2ccccc2NC1c1ccc([N+](=O)[O-])o1)c1ccc(Br)cc1 (stereo unspecified) ?
GSTO1 counter: 39*; LYPLA2 inh: 4; PAD4 FP inh: -9; PME-1 primary: 7; Fam108B counter: -2; LYPLA1 inh: 2; GSTO1 confirm: 8

What do the screens show for `CC(=O)c1cccc(-c2ccc3c(=O)[nH]c(Nc4ccccc4)cc3c2)c1`?
GSTO1 counter: 49*; LYPLA2 inh: -7; PAD4 FP inh: -7; PME-1 primary: 21; Fam108B counter: 16; LYPLA1 inh: -5; GSTO1 confirm: 12

Results for CCN(CC)C(=O)[C@H]1CC(CC(=O)NCC23CC4CC(CC(C4)C2)C3)C(=O)N2CCc3c([nH]c4ccccc34)[C@]12C (stereo partly specified) ?
PAD4 FP inh: -1
